Screening data from PubChem BioAssay.
697 NFkB inh = inhibitors of the PMA/ionomycin-induced NF-kB reporter in 697 B cells | 697 B-cell NF-kB luciferase reporter, 16 h | inhibition, % at 4 µM | actives 0.33% (n = 330,000) | AID 435022; in the data active = inhibition above about 35%
Mdm2-MdmX inh = human Mdm2/MdmX binding inhibition | O15151+Q00987 | SaOS-2 split-luciferase Mdm2/MdmX complementation, luminescence | inhibition, % at 8 µM | actives 3% (n = 330,000) | AID 485346;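 active = inhibition of at least 50% at 8 µM in the primary screen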
Jurkat NFkB inh = inhibitors of the PMA/ionomycin-induced NF-kB reporter in Jurkat cells | PMA/ionomycin-induced NF-kB luciferase reporter, luminescence | inhibition, % at 4 µM | actives 0.53% (n = 330,000); in the data active = inhibition above about 50%
KLF5 inhibitor = inhibitors of KLF5 expression; DLD-1 KLF5 promoter-luciferase reporter, luminescence; inhibition, % at 5 µM; actives 0.23% (n = 290,000); AID 1700;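 active = inhibition above a per-plate limit of that plate's mean compound inhibition plus 3 SD, cut at about 60% in these data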;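 note: 0% = DMSO wells and 100% = LY294002 at 200 µM; higher means less KLF5 promoter-driven luciferase light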
Gli-Sufu block = blocks Gli-Sufu signaling in a luciferase reporter; AID 588413; Sufu-KO-LIGHT fibroblasts, Gli luciferase reporter luminescence; inhibition, % at 5 µM; actives 0.74% (n = 340,000);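 active = inhibition above about 55%, limit read from the data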;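 note: 0% = DMSO-treated cells and 100% = wells with medium but no cells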
aSyn UTR inh = 5' untranslated region of α-synuclein, MLPCN primary screen; alpha-synuclein 5'UTR reporter, inhibitor activity; inhibition, % (tested at 7.5 µM); actives 0.82% (n = 300,000); AID 1813; in the data active = inhibition above about 60%;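 note: H4 neuroglioblastoma cells stably carrying SNCA 5'UTR luciferase fusion; 0% = DMSO wells and 100% = positive control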
KLF5 inh confirm = KLF5 inhibition, confirmation assay | inhibition, % at 4 µM | AID 1834 | shares compounds with KLF5 inhibitor | actives 79% (n = 610) | DLD-1 KLF5 promoter firefly luciferase reporter, luminescence;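 active = inhibition above a set limit taken from the earlier primary screen, cut at about 63% in these data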;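 note: 0% = DMSO wells and 100% = LY294002 at 200 µM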
IEC-6 tox trip = kills rat IEC-6 cells in KLF5 counter-screen; inhibition, % at 4 µM; shares compounds with KLF5 inhibitor; IEC-6 rat intestinal cells, viability luminescence; actives 56% (n = 610); AID 1905; in the data active = inhibition above about 23%;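 note: cells exposed to compounds for 48 hours before viability read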
Jurkat NFkB conf = lowers PMA/ionomycin-induced NF-kB signal in Jurkat cells; inhibition, % at 4 µM; actives 27% (n = 2,700); shares compounds with Jurkat NFkB inh; AID 435020; Jurkat NF-kB luciferase, 16 h;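 active = inhibition reaching about 45% at 4 µM in either replicate, limit read from the data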;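 note: plate controls were PMA/ionomycin stimulated DMSO wells for no effect and unstimulated DMSO wells for full effect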
697 NFkB conf = inhibitors of the PMA/ionomycin-induced NF-kB reporter in 697 B cells, retest; shares compounds with 697 NFkB inh; 697 B-cell NF-kB luciferase, 16 h; inhibition, % at 4 µM; actives 35% (n = 2,000); AID 449746; in the data active = inhibition mostly above about 28%, no sharp cut-off; inactive = mostly below about 22%
Mdm2 MdmX conf = confirmation of human Mdm2/MdmX interaction inhibitors. shares compounds with Mdm2-MdmX inh. Mdm2-MdmX binding, luminescent assay. inhibition, % at 8 µM. actives 55% (n = 10,000). AID 489028; in the data active = inhibition above about 40%
FLuc counter = inhibits full-length luciferase, flagging false Mdm2/MdmX hits; shares compounds with Mdm2-MdmX inh; SaOS-2 full-length luciferase counterscreen, luminescence; inhibition, % at 8 µM; actives 77% (n = 6,200); AID 504607;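 active = mean inhibition at 8 µM reaching about 37%, which flags the compound as non-specific, limit read from the data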;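 note: p53-null SaOS-2 cells with luciferase driven by a doxycycline-inducible promoter; compound on cells about two nights before reading with doxycycline added after day one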
* hit, by the source's call; ? = inconclusive; . = no result given. Hits are enriched below; roughly 4.1% of the tested compounds scored in any of these assays.

SMILES | 697 NFkB inh | Mdm2-MdmX inh | Jurkat NFkB inh | KLF5 inhibitor | Gli-Sufu block | aSyn UTR inh | KLF5 inh confirm | IEC-6 tox trip | Mdm2 MdmX conf | FLuc counter | others
COc1cc(C(=O)N2CCN(c3cccc(C)c3C)CC2)cc(OC)c1OC | -42 | 35 | 63* | 72* | 49 | ? | 75* | 59* | . | . | Jurkat NFkB conf=43
N/C(=N\OC(=O)COc1ccc(Br)cc1Cl)c1ccccn1 | -317 | -55 | -111 | -118 | -64 | 35 | . | . | . | . | 697 NFkB conf=-315
COc1ccc(NC(=O)CN(C)C(=O)CCc2ccccc2)cc1 | 9 | 9 | 6 | -38 | 0 | -1 | . | . | . | .
C=CCn1c(=N)n(CC(=O)c2ccc(OC)cc2)c2ccccc21 | -6 | 14 | 3 | 6 | 0 | -4 | . | . | . | .
CCN(CC)c1ccc(-c2nn3c(-c4n[nH]c5c4CCC5)nnc3s2)cc1 | -9 | 51* | 58* | 73* | 46 | 72* | 77* | 62* | 59* | 102* | Jurkat NFkB conf=54*
COc1ccc(C(=O)/C(=C\c2ccco2)N2C=CC=CC2=C(C#N)C#N)cc1 | -3 | 100* | 65* | 69* | 43 | 77* | 48 | 50* | 99* | 51* | Jurkat NFkB conf=49*
O=C(Nc1nncs1)c1cc2c(s1)CCC2 | -14 | 9 | -25 | -93 | -47 | -132 | . | . | . | .
Cc1ccc(/C=N/NC(=O)c2c(-c3ccccc3)noc2C)c(O)c1 | -70 | 65* | -19 | 66* | . | 30 | 63* | 23* | 62* | 31
CCOC(=O)c1[nH]c(C)c(C(=O)Nc2ccccc2C)c1C | -60 | 56* | 53* | 47 | -13 | -27 | . | . | 62* | 49* | Jurkat NFkB conf=39
CCOc1ccc(NC(=O)c2cc(OC)nc3ccccc23)cc1 | 1 | 63* | 39 | 66* | 29 | 83* | 82* | 63* | 59* | 71*
COc1ccc(N/N=C/c2c(C(=O)O)ccc3ccccc23)cc1 | -9 | 86* | 54* | 73* | 23 | 56 | 91* | 7 | 90* | 24 | Jurkat NFkB conf=42
COc1ccc(C2C3=C(Nc4ncnn42)c2ccccc2CCC3)cc1 (stereo not given) | -11 | 13 | -17 | -13 | 2 | 27 | . | . | . | .
COc1ccc(C(=O)Nc2nc3ccccc3s2)c(OC)c1 | 69* | 100* | 85* | 101* | 88* | 79* | 80* | 17 | 99* | 52* | Jurkat NFkB conf=91*;697 NFkB conf=60*
COC(=O)c1ccc(C)c(NS(=O)(=O)c2ccc3c(c2)OCCO3)c1 | 3 | 64* | 58* | 82* | 49 | 94* | 76* | 56* | 60* | 78* | Jurkat NFkB conf=52*
Cc1cc(/C=N/Nc2ncnc(N)c2[N+](=O)[O-])c(C)n1-c1ccccc1 | -50 | 65* | 39 | 67* | 54 | 95* | 97* | 4 | 70* | 54*
COc1ccccc1-c1nnc2sc(-c3ccc(N(C)C)cc3)nn12 | -204 | 69* | 78* | 72* | 55 | 99* | 91* | 72* | 68* | 94* | Jurkat NFkB conf=47
COc1ccc(-c2cc3nc(C)n(N)c(=O)c3s2)cc1 | 53* | 89* | 80* | 96* | 76* | 115* | 109* | 36* | 88* | 56* | Jurkat NFkB conf=83*;697 NFkB conf=49*
COc1cc(CN(C(=O)c2ccco2)C2CCS(=O)(=O)C2)cc(OC)c1OC (stereo not given) | 4 | 0 | 8 | -31 | 29 | -10 | . | . | . | .
COc1ccc(-c2nc(-c3ccccn3)no2)cc1 | 48* | 89* | 77* | 110* | 69* | 107* | 103* | 45* | 91* | 54* | Jurkat NFkB conf=86*;697 NFkB conf=39*
N#C/C(=C(/O)CSc1ncn[nH]1)c1nc2ccccc2[nH]1 | -5 | 6 | -2 | -10 | -9 | -11 | . | . | . | .
CC(=O)c1c(C)nc(Nc2nc3ccccc3s2)nc1C | -291 | -87 | -129 | -72 | -65 | -83 | . | . | . | . | 697 NFkB conf=-206
CCN(CC)C(=O)c1cn(CCC#N)nc1-c1ccc(F)cc1 | 3 | -31 | 5 | -7 | 0 | 16 | . | . | . | .
CC(C)C[C@@H](CO)N1CCN(Cc2ccc([N+](=O)[O-])cc2)CCC1=O | 12 | 0 | -3 | -17 | 5 | 8 | . | . | . | .
CCN1C=CC(=C2C(=O)c3ccccc3C2=O)C=C1 | 5 | 72* | 54* | 87* | 59* | 96* | 96* | 9 | 78* | 37* | Jurkat NFkB conf=45*
O=C(Nc1ccccc1O)c1c(O)c2c([nH]c1=O)CCCC2 | -80 | -100 | -67 | -105 | -59 | -182 | . | . | . | .
SMILES | 697 NFkB inh | Mdm2-MdmX inh | Jurkat NFkB inh | KLF5 inhibitor | Gli-Sufu block | aSyn UTR inh | KLF5 inh confirm | IEC-6 tox trip | Mdm2 MdmX conf | FLuc counter | others
CC(C)C(=O)NC(c1ccco1)c1ccc2cccnc2c1O (stereo not given) | -7 | 82* | 33 | 67* | -3 | 63* | 96* | 40* | 64* | 24
CCCCCCCCn1ccc(=N)cc1 | 78* | 55* | 80* | 68* | 38 | 62* | 53 | 48* | 61* | 48* | Jurkat NFkB conf=73*;697 NFkB conf=64*
COc1ccc2c(c1)C1(Nc3ccccc3-c3nc4ccccc4n31)C(=O)N2 (stereo not given) | -6 | 36 | 4 | -5 | 4 | 8 | . | . | . | .
CCc1ccc(NC(=O)c2cc(C(C)C)on2)cc1 | -155 | -130 | -215 | -149 | -40 | -103 | . | . | . | . | Jurkat NFkB conf=-128
Cc1cc(=O)[nH]c2c(C)cc(S(=O)(=O)N3CCOCC3)cc12 | 15 | 11 | 3 | -36 | 4 | 20 | . | . | . | .
COCCn1c(C)c(C)c2c(NCCc3ccccc3)ncnc21 | -281 | 46 | -77 | -65 | 25 | 34 | . | . | . | . | 697 NFkB conf=-29
COc1ccc(OC)c(Nc2cc(-c3ccccc3)nc(N)n2)c1 | 30 | 69* | 56* | 65* | 47 | 68* | 71* | 58* | 71* | 72* | Jurkat NFkB conf=44
O=C(NNc1cc(Br)c(O)c(Br)c1)c1ccccc1 | 0 | -26 | -6 | -29 | 13 | -10 | . | . | . | .
NC(=O)c1ccc[n+](CC(=O)c2cccc([N+](=O)[O-])c2)c1 | 15 | 0 | -4 | -8 | 9 | 10 | . | . | . | .
